From the supplement of paper PMC10849652
Targets with a hit are over-represented here; the source holds about 7,900 in all. About 0.6% of all pairs of compound and target were hits. A number with no mark means an inactive call.

Assays:
Test in all cases: log2 fold change, soluble protein after heating vs DMSO (PISA); higher = thermal stabilisation; K562 cells, 10 uM, 30 min; active = over 0.2 and 3.5 SD of the protein, either way, in both replicates (recomputed)
[1] = compound: CC1=C(C=C(C=C1)NC(=O)C2=CC(=CC=C2)C(C)(C)C#N)NC3=CC4=C(C=C3)N=CN(C4=O)C
Procedure, shortened: (§1)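 K562 cells at 2×10^6 cells/mL were given 10 μM compound for 30 min. Aliquots then went through 3 min of heating across 48°C-58°C, were pooled, and were extracted in PBS with 0.5% NP-40 at 4°C, and the supernatant after 21,000xg for 90 min was quantified by TMTpro 16plex LC-MS/MS with channel sums equalised. Thermal stability relative to control samples, from duplicates, is given as log2 fold change.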

[2] = compound: CC1=C(C=C(C=C1)NC(=O)C2=CC(=CC=C2)N(C)C)NC(=O)C3=CC=C(C=C3)O
Procedure, shortened: as §1

[3] = compound: CC1=CC=C(C=C1)SC2=C3C=C(SC3=CN=C2)C(=O)N
Procedure, shortened: as §1

[4] = compound: CC1=NC(=CC=C1)C2=C(N=C(N2)C(C)(C)C)C3=CC4=NC=CN=C4C=C3
Procedure, shortened: as §1

Nexturastat A = compound: CCCCN(Cc1ccc(C(=O)NO)cc1)C(=O)Nc1ccccc1 [Nexturastat A]
Procedure, shortened: as §1

vemurafenib = compound: CCCS(=O)(=O)Nc1ccc(F)c(C(=O)c2c[nH]c3ncc(-c4ccc(Cl)cc4)cc23)c1F [vemurafenib]
Procedure, shortened: as §1

[5] = compound: CCCS(=O)(=O)Nc1ccc(F)c(C(=O)c2c[nH]c3ncc(Cl)cc23)c1F
Procedure, shortened: as §1

[6] = compound: CCCc1cc(C)[nH]c(=O)c1CNC(=O)c1cc(-c2ccnc(N3CCN(C)CC3)c2)cc2c1cnn2C(C)C
Procedure, shortened: as §1

givinostat = compound: CCN(CC)Cc1ccc2cc(COC(=O)Nc3ccc(C(=O)NO)cc3)ccc2c1 [givinostat]
Procedure, shortened: as §1

barasertib = compound: CCN(CCCOc1ccc2c(Nc3cc(CC(=O)Nc4cccc(F)c4)[nH]n3)ncnc2c1)CCOP(=O)(O)O [barasertib]
Procedure, shortened: as §1

Sequence of UniProt O43524 (O43524 whole entry, looked up): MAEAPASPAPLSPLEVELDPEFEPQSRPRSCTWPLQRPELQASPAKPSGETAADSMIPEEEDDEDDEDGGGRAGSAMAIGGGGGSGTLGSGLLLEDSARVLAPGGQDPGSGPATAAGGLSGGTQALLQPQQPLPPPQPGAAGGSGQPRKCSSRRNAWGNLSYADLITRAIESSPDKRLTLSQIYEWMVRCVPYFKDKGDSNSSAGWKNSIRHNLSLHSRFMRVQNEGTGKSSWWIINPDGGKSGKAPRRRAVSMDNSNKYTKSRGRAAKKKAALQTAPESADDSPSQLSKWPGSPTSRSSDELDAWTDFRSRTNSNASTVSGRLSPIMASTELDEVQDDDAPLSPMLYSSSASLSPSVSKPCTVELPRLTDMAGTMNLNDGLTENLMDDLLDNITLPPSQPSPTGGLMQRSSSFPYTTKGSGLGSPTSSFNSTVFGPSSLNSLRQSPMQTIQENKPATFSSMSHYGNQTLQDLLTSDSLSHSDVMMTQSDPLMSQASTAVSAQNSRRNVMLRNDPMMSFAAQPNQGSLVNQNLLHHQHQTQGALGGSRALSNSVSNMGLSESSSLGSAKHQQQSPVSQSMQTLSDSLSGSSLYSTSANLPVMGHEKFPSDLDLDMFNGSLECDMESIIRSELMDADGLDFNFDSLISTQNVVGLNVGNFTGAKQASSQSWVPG
Sequence of UniProt P52789 (P52789 whole entry, looked up): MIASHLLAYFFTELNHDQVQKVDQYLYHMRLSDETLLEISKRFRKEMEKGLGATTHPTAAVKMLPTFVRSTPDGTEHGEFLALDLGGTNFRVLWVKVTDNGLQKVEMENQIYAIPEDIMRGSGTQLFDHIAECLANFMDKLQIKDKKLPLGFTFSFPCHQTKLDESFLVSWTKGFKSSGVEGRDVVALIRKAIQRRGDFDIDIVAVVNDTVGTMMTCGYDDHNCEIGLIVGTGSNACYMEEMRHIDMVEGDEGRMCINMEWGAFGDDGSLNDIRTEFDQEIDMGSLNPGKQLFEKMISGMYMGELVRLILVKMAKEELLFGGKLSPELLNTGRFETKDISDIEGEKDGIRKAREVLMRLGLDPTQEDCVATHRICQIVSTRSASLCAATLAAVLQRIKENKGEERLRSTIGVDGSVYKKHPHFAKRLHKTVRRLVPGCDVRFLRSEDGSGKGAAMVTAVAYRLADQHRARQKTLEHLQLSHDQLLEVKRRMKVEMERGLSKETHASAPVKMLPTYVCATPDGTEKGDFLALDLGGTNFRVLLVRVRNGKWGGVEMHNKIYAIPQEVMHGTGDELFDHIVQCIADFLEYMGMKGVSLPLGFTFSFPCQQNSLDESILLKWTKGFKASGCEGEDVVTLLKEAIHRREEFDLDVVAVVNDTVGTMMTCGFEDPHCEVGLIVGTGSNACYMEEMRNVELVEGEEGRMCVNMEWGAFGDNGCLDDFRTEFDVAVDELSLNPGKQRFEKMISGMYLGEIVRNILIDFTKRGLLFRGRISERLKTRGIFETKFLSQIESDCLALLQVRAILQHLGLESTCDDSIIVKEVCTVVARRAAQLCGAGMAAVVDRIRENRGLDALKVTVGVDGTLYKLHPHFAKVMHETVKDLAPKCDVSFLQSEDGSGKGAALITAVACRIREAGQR
Sequence of UniProt Q14527 (Q14527 whole entry, looked up): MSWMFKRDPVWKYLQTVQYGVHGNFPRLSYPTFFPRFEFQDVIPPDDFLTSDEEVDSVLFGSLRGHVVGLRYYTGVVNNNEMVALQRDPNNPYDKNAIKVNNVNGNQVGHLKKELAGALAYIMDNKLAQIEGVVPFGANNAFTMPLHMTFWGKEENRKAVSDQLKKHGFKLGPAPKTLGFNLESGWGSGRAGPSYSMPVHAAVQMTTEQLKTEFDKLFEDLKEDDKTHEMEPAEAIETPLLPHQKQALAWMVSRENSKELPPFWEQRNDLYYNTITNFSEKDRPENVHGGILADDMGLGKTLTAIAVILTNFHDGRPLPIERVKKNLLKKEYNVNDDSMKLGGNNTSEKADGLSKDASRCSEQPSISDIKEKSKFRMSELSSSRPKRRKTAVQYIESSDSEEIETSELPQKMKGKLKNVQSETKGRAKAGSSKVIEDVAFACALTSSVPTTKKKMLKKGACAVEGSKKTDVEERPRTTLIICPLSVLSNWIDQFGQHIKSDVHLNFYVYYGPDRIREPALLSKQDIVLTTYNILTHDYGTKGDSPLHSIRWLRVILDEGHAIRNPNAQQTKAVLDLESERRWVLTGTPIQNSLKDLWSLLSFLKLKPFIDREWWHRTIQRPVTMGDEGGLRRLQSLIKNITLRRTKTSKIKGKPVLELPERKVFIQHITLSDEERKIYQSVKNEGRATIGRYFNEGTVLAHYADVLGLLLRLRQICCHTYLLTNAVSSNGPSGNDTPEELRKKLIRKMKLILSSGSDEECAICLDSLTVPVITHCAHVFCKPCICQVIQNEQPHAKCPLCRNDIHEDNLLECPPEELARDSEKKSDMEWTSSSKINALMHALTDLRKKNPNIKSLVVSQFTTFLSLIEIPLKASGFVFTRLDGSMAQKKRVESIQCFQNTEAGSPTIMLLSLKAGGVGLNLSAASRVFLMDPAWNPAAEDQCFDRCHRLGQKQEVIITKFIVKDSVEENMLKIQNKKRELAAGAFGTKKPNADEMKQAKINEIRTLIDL
Sequence of UniProt O14976 (O14976 whole entry, looked up): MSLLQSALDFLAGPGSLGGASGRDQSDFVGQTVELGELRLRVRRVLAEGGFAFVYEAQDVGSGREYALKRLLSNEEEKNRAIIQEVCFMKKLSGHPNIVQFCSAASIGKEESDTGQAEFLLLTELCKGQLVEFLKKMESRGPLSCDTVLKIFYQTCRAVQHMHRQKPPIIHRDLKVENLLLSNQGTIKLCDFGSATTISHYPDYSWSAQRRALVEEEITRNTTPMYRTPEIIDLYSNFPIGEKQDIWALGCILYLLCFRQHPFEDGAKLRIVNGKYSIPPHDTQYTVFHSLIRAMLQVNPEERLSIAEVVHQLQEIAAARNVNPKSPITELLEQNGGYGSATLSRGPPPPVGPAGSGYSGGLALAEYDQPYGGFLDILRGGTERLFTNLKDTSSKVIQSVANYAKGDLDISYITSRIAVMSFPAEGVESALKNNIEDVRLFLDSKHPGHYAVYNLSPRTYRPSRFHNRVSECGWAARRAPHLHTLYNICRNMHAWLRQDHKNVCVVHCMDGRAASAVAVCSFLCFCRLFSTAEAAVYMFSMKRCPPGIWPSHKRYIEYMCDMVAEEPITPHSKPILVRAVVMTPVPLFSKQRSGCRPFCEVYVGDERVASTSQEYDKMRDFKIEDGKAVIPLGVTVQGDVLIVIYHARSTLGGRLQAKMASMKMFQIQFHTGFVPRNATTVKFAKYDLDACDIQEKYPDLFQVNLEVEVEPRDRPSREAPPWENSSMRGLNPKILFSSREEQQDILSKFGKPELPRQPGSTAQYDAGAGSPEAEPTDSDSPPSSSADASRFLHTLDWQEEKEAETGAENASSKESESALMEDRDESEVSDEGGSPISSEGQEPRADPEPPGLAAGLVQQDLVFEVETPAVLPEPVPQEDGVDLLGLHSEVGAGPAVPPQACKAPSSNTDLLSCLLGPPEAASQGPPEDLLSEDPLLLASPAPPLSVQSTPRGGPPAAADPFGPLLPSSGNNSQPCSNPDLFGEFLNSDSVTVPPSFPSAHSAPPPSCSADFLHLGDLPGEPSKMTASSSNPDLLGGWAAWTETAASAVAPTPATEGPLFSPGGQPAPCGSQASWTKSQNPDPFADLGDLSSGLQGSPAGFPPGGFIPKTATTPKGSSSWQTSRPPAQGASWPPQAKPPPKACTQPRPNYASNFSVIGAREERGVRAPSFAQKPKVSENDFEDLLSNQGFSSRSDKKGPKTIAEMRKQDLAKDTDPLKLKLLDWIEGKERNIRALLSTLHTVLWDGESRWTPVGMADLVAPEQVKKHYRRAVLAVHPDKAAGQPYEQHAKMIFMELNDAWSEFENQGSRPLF
Sequence of UniProt Q02790 (Q02790 whole entry, looked up): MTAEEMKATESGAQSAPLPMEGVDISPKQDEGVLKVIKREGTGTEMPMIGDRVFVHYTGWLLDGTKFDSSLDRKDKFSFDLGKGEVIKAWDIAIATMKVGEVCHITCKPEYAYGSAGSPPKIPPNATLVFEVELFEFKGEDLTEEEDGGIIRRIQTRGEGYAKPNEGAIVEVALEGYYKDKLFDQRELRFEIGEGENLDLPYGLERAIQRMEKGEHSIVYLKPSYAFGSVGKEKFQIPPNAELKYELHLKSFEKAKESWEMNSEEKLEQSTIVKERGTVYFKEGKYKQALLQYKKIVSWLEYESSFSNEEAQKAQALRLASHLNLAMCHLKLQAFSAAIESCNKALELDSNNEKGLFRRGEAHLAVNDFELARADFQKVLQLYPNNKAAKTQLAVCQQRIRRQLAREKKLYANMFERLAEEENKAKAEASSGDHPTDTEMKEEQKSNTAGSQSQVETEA
Sequence of UniProt P22570 (P22570 whole entry, looked up): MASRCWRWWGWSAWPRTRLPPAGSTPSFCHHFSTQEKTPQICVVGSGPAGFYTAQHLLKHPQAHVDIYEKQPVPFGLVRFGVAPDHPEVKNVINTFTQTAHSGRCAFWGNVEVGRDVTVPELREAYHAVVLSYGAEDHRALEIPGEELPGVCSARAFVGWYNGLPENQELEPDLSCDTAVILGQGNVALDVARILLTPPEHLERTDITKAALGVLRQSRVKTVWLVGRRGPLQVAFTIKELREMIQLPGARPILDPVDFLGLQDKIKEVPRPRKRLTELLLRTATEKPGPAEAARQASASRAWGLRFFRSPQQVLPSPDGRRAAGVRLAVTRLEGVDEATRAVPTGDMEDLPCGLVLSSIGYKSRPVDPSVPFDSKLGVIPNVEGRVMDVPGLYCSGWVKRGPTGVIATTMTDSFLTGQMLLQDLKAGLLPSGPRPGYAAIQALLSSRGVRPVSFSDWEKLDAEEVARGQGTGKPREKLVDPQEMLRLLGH
Sequence of UniProt Q03013 (Q03013 whole entry, looked up): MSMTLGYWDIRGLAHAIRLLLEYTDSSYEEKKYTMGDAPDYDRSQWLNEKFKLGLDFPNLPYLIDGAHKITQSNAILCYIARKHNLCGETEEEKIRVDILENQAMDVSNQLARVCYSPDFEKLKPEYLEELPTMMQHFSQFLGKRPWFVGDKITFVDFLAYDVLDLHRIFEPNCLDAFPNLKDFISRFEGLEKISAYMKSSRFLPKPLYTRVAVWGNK

| Target | log2 fold change [1] | log2 fold change [2] | log2 fold change [3] | log2 fold change [4] | log2 fold change (Nexturastat A) | log2 fold change (vemurafenib) | log2 fold change [5] | log2 fold change [6] | log2 fold change (givinostat) | log2 fold change (barasertib) |
| --- | --- | --- | --- | --- | --- | --- | --- | --- | --- | --- |
| GAB2 (UniProt Q9UQC2) | -0.053 | -0.21 | 0.022 | 0.077 | 0.075 | -0.071 | -0.349 | 0.099 | 0.101 | – |
| HDGFL2 (UniProt Q7Z4V5) | -0.281 (active) | 0 | -0.006 | 0.049 | 0.063 | -0.022 | 0.007 | -0.078 | 0.049 | 0.037 |
| GABPA (UniProt Q06546) | -0.007 | -0.011 | 0.064 | 0.039 | 0.008 | 0.062 | 0.09 | -0.004 | 0.17 | 0.022 |
| FDXR isoform 7 (UniProt P22570) | -0.011 | -0.078 | -0.039 | 0.072 | -0.07 | 0.02 | 0.024 | 0.059 | -0.021 | 0.035 |
| GCSH (UniProt P23434) | -0.024 | 0.047 | 0.279 | 0.006 | -0.06 | 0.079 | -0.021 | -0.139 | 0 | -0.095 |
| H1FX (UniProt Q92522) | 0.081 | -0.059 | -0.106 | -0.222 | 0.278 | -0.083 | -0.077 | 0.176 | -0.034 | -0.129 |
| GAK (UniProt O14976) | 0.214 | 0.038 | -0.337 | -0.14 | 0.452 | -0.06 | 0.114 | 0.17 | 0.64 | – |
| GEMIN5 (UniProt Q8TEQ6) | 0.035 | -0.038 | 0.009 | -0.013 | -0.004 | 0.015 | 0.093 | 0.018 | -0.1 | 0.019 |
| GSTO1 (UniProt P78417) | -0.031 | 0.002 | 0.03 | 0.03 | -0.121 | 0.02 | 0.017 | 0.15 | -0.043 | 0.016 |
| FUCA1 (UniProt P04066) | 0.03 | 0.009 | 0.021 | 0.092 | -0.054 | -0.007 | 0.066 | -0.016 | 0 | 0.012 |
| FCF1 (UniProt Q9Y324) | 0.017 | -0.011 | -0.114 | -0.187 | 0.271 | -0.139 | -0.167 | 0.324 | – | – |
| FKBP4 (UniProt Q02790) | 0.032 | -0.037 | 0.015 | 0.045 | -0.027 | 0.032 | 0.06 | -0.009 | 0.012 | 0.013 |
| HK2 (UniProt P52789) | -0.257 (active) | -0.028 | 0 | 0.019 | 0.017 | 0.003 | 0.027 | -0.041 | -0.016 | 0.051 |
| FMC1 (UniProt Q96HJ9) | -0.036 | -0.029 | 0.027 | 0.004 | -0.038 | -0.065 | 0.014 | -0.074 | -0.051 | 0.022 |
| HLTF (UniProt Q14527) | 0.04 | -0.014 | -0.056 | 0.038 | 0.019 | 0.047 | 0.048 | 0.109 | 0.018 | 0.007 |
| FCHO1 (UniProt O14526) | 0.103 | -0.023 | 0.004 | -0.016 | 0.053 | 0.254 | 0.037 | -0.003 | 0.073 | – |
| HRC (UniProt P23327) | -0.199 | 0.031 | 0.008 | 0.005 | 0.041 | -0.044 | -0.097 | -0.025 | -0.059 | 0.021 |
| GSTM4 (UniProt Q03013) | 0.106 | 0.128 | -0.041 | 0.015 | -0.117 | 0.126 | -0.058 | -0.105 | 0.001 | -0.164 |
| GYG1 (UniProt P46976) | 0.209 | 0.035 | -0.041 | -0.029 | 0.146 | 0.014 | 0.046 | 0.101 | 0.027 | -0.037 |
| GPS2 (UniProt Q13227) | -0.13 | -0.04 | -0.17 | -0.013 | -0.316 (active) | 0.019 | -0.01 | 0.026 | -0.145 | -0.008 |
| HOOK3 (UniProt Q86VS8) | -0.024 | -0.023 | -0.014 | -0.039 | 0.034 | -0.014 | -0.001 | -0.026 | 0.091 | 0.008 |
| FOXO3 (UniProt O43524) | 0.247 | -0.039 | 0.037 | 0.119 | 0.024 | -0.023 | 0.017 | -0.159 | 0.012 | – |
| GMEB1 (UniProt Q9Y692) | 0.088 | 0.041 | 0.04 | 0.014 | -0.041 | -0.048 | 0.154 | 0.047 | 0.058 | 0.008 |
| GMEB2 (UniProt Q9UKD1) | 0.038 | -0.033 | 0.041 | -0.066 | 0.09 | 0.012 | 0.041 | -0.088 | 0.087 | 0.029 |
| HRAS (UniProt P01112) | -0.042 | -0.065 | -0.031 | 0.096 | 0.147 | 0.064 | -0.083 | 0.089 | -0.065 | 0.063 |
| HIP1 (UniProt O00291) | -0.086 | -0.004 | -0.028 | 0.002 | 0.286 (active) | -0.003 | 0.056 | 0.233 | 0.043 | 0.01 |
| IDI1 isoform 2 (UniProt Q13907) | -0.017 | -0.007 | -0.015 | 0.003 | -0.082 | 0.005 | -0.029 | -0.185 | -0.219 | 0.024 |
| FLNA (UniProt P21333) | -0.03 | -0.049 | 0.015 | 0.006 | 0.092 | 0.021 | 0.075 | 0.044 | 0.092 | 0.019 |
| FIBP (UniProt O43427) | 0.046 | -0.009 | 0.001 | 0 | -0.009 | 0.03 | 0.089 | 0 | -0.009 | -0.071 |
| GOPC (UniProt Q9HD26) | 0.207 | 0.018 | -0.051 | -0.066 | 0.131 | 0.094 | -0.128 | 0.244 | 0.152 | -0.116 |
